Measured values as given in ChEMBL document CHEMBL1157539, “Thousands of chemical starting points for antimalarial lead identification” (Nature, 2010).

Key:
Type in all cases: functional
[1] = system: Plasmodium falciparum; assay: GSK_TCMDC: Inhibition of Plasmodium falciparum 3D7 in whole red blood cells, using parasite LDH activity as an index of growth. Test compounds present at 2uM
[2] = system: Plasmodium falciparum; assay: GSK_TCMDC: Inhibition of Plasmodium falciparum Dd2 in whole red blood cells, using parasite LDH activity as an index of growth. Test compounds present at 2uM
[3] = system: HepG2; assay: GSK_TCMDC: Percent inhibition of human HepG2 cell line. Test compounds present at 10uM.

Compound | Inhibition [1] [%] | Inhibition [2] [%] | Inhibition [3] [%]
CN(C)CCC=C1c2ccccc2Sc2c(O)cc(Cl)cc21.O=C(O)/C=C\C(=O)O | 100 | 80 | 8
CN(CCN)Cc1ccc(-c2ccc(-c3nc4cc(F)ccc4[nH]3)s2)cc1.O=C(O)C(F)(F)F | 96 | 81 | 31
COC(=O)C(=C(C)C)N1C(=O)[C@@H](NC(=O)OCc2ccccc2)[C@H]1SS[C@@H]1[C@H](NC(=O)OCc2ccccc2)C(=O)N1C(C(=O)OC)=C(C)C | 97 | 96 | 18
CO/C(=C\C=C\c1cc2cc(Cl)c(Cl)cc2[nH]1)C(=O)NCCCN1CCCC[C@H]1C | 100 | 91 | 41
Cc1cc(NC(=O)c2ccco2)ccc1OC1CCN(Cc2ccc(C#N)cc2)CC1.O=C(O)C(F)(F)F | 92 | 89 | 2
Cl.NCc1ccc(Nc2nccc(Nc3ccc(-c4ccccc4)cc3)n2)cc1 | 100 | 98 | 47
Cc1ccc(NC(=O)c2ccc3ncccc3c2)cc1OC1CCN(Cc2ccc(F)cc2)CC1.O=C(O)C(F)(F)F | 91 | 22 | 6
O=C(Nc1ccc(CN2CCOCC2)cc1)c1ccc(-c2ccc(Cl)cc2)o1 | 98 | 11 | 22
Cc1cc(NC(=O)NCCN2CCC(NS(=O)(=O)c3ccc(C(F)(F)F)cc3)C2)c2ccccc2n1.O=C(O)C(F)(F)F (configuration not stated) | 96 | 39 | 15
O=C(Nc1cccc(-c2ccc(-c3nc4cc(C(F)(F)F)ccc4[nH]3)cc2)c1)Nc1ccc(F)c(F)c1F | 100 | 99 | 45
Cc1ccc(F)c(NC(=O)c2c(-c3c(F)cccc3Cl)noc2C)c1 | 90 | 18 | 13
CN1CCCC1CCNc1ncc2c(-c3ccc(NC(=O)Nc4cc(C(F)(F)F)ccc4F)c(F)c3)nn(C)c2n1.O=C(O)C(F)(F)F (configuration not stated) | 99 | 90 | 100
COc1cc(C2CCN(CCCCNC(=O)c3ccc(NC(=O)c4cc(C(F)(F)F)cc(C(F)(F)F)c4)cc3)CC2)ccc1OC(C)C | 100 | 100 | 21
Cc1cc(NC(c2ccc(Cl)cc2)c2ccc3cccnc3c2O)no1 (configuration not stated) | 88 | 26 | 50
Cc1cccc(C)c1CNc1ccnc2cc(C#N)ccc12.Cl | 100 | 99 | 20
Cc1ccc(-c2ccc(Cl)cc2Oc2cnc(N)nc2N)o1 | 100 | 3 | 15
COc1cccc(OC)c1CN1CCC(N(C)CCCCCCCCCN2CCC(OC(=O)Nc3ccccc3-c3ccccc3)CC2)CC1 | 98 | 98 | 100
CCCC(=O)Nc1ccc(Cl)c(NC(=O)COc2cc(C)ccc2C(C)C)c1 | 87 | 67 | 2
COc1cc(N(Cc2ccc(F)cc2)C(=O)c2ccc(-c3ccccc3)cc2)ccc1OCCN1CCCC1.Cl | 93 | 4 | 11
CN1CCC(N(Cc2ccc(-c3ccc(C(F)(F)F)cc3)cc2)C(=O)Cn2cc(Cc3cnn(C)c3)c(=O)nc2SCc2cccc(F)c2F)CC1.O=C(O)C(O)C(O)C(=O)O | 88 | 91 | 68

Compound | Inhibition [1] [%] | Inhibition [2] [%] | Inhibition [3] [%]
CNC(=O)C(NC(=O)c1ccccc1C(=O)OC)c1ccccc1 (configuration not stated) | 96 | 2 | 4
CN(Cc1c(Cl)cnn1C)S(=O)(=O)c1ccc2ccccc2c1 | 94 | 36 | 7
CN1CCN(S(=O)(=O)c2ccc3nccc(Nc4ccc(Oc5ccccc5)cc4)c3c2)CC1.Cl | 98 | 91 | 0
CC[C@H](C)CNC(=O)c1cncc(-c2cccc(CN3CCC(N4CCCC4)CC3)c2)c1.O=C(O)C(F)(F)F | 97 | 5 | 0
CCn1c(C2CCN(CCC3CCN(C(=O)/C=C/c4ccc(Cl)c(Cl)c4)CC3)CC2)nc2ccccc21 | 86 | 0 | 17
CCCNCc1ccc(-c2ccc(CN(CCOC)C(=O)COc3ccccc3Cl)cc2)nc1.O=C(O)C(F)(F)F | 96 | 29 | 0
O=[N+]([O-])c1nc(Br)n(Cc2ccc(Cl)cc2)n1 | 96 | 95 | 0
Brc1cc2c(cc1C=NNc1nc(=Nc3ccccc3)[nH]c(=Nc3ccccc3)[nH]1)OCO2 | 100 | 32 | 0
Oc1nc(Cc2ccccc2)nc2ccc(Cl)cc12 | 92 | 76 | 13
CCN(CC)CCN(Cc1ccc(-c2ccc(C(F)(F)F)cc2)nc1)C(=O)Cn1c(SCc2ccc(F)cc2)nc(=O)c2sccc21.O=C(O)C(O)C(O)C(=O)O | 96 | 66 | 43
COc1cccc(C(=O)NCc2nnc(S)n2-c2ccc(Cl)c(Cl)c2)c1 | 100 | 100 | 0
CCOC(=O)c1ccc(NC(=O)NC2CCN(CCCCCNC(=O)/C=C/c3ccc(Cl)c(Cl)c3)C2)cc1 (configuration not stated) | 98 | 0 | 23
Cl.N=C(N)NN=Cc1c2ccc(Cl)cc2c(Cl)c2ccc(Cl)cc12 | 100 | 90 | 28
CO/C(=C/C=C/c1cc2cc(Cl)c(Cl)cc2[nH]1)C(=O)NC1CC(C)(C)N(C)C(C)(C)C1 | 99 | 85 | 58
Cc1cc(N[C@@H](Cc2ccccc2)C(=O)Nc2ccccc2)nc(NCCc2ccc(F)cc2)n1.O=C(O)C(F)(F)F | 96 | 81 | 26
Cc1c(NCCCNCc2cc(Cl)cc(Cl)c2Cl)[nH]c2ccccc2c1=O.Cl | 100 | 86 | 35
Cc1cc(N[C@@H](Cc2ccccc2)C(=O)NCCc2ccccc2)nc(NCCc2ccc(F)cc2)n1.O=C(O)C(F)(F)F | 99 | 89 | 9
C=CCc1c(C(=O)NCC23CC4CC(CC(C4)C2)C3)nc2ccccc2c1O | 86 | 79 | 40
CS(=O)(=O)CCNCc1nc(-c2ccc3c(Nc4ccc(Cl)cc4F)ccnc3c2)cs1 | 88 | 28 | 19
COc1ccc(Nc2nccc(NCCNC(=O)c3cc4ccccc4s3)n2)cc1 | 98 | 7 | 6

Compound | Inhibition [1] [%] | Inhibition [2] [%] | Inhibition [3] [%]
CCCC(=O)c1cnc2c(I)cccc2c1Nc1ccccc1C | 90 | 26 | 7
O=C(NC1CCN(Cc2ccc(Cl)cc2)CC1)c1cn(-c2ccccc2)nc1-c1cccnc1 | 93 | 9 | 13
CC(C)(CNCCOc1ccc(Cl)cc1)c1nc(-c2ccnc(N)n2)c(-c2ccc(Cl)c(O)c2)[nH]1.Cl | 97 | 19 | 45
CC(C)N1CCN(C(CN2CCN(CCCOc3ccc4ccccc4c3)CC2)c2ccc(F)cc2)CC1.Cl (configuration not stated) | 100 | 91 | 59
O=C(Nc1ccc2c(c1)CCN2C1CCN(Cc2ccc(F)cc2Cl)C1)c1ccco1 (configuration not stated) | 97 | 96 | 4
Cc1cccc(C(=O)NC(NC(=S)Nc2cc(Cl)ccc2Cl)C(Cl)(Cl)Cl)c1 (configuration not stated) | 94 | 61 | 0
CC1(C)[C@H]2CC[C@@H](CNc3nc(NCCc4c[nH]cn4)nc(Nc4ccc5c(c4)OCO5)n3)[C@@H]1C2 | 100 | 88 | 3
Br.CC1(C)NC(N)=NC(=N)N1OCCCOc1cccc(Cl)c1 | 95 | 95 | 65
O=C(N[C@@H](CC1CCCCC1)C(=O)NCCN1CCCC1)c1ccc(O)c(-c2ccc(Cl)c(Cl)c2)c1 | 99 | 99 | 16
CN(/N=C/c1ccc(Cl)cc1)c1nc(NCCc2ccc(O)cc2)nc(N2CCNCC2)n1 | 100 | 97 | 10
CN(C)c1ccc(-c2ccc(C(=O)NC3CCN(Cc4ccc(F)cc4)CC3)s2)cc1.O=C(O)C(F)(F)F | 87 | 19 | 34
O=C(Nc1cccc(CN2CCCN(Cc3ccsc3)CC2)c1)c1cc2ccccc2s1.O=C(O)C(F)(F)F | 96 | 29 | 25
CC(C)c1ccc(OCC(O)CN(CCN2CCOCC2)C(=O)Nc2ccc(Br)cc2)cc1.O=C(O)C(F)(F)F (configuration not stated) | 98 | 44 | 6
C[C@H](NC(=O)C1CCCC1)C(=O)Nc1ccc(-c2ccc(-c3nc4cc(C(F)(F)F)ccc4[nH]3)cc2)cc1 | 99 | 70 | 34
O=C(/C=C/c1ccc(Cl)c(Cl)c1)NCCCCCCN1CCCN(C(=O)Nc2cc(F)cc(F)c2)CC1 | 99 | 0 | 25
CCOc1cc(Cl)c(C(C)NC(=O)c2ccccc2)cc1OCC (configuration not stated) | 91 | 49 | 0
CC(C)NCc1ccc(-c2ccc(-c3nc4cc(C(F)(F)F)ccc4[nH]3)cc2)cc1.O=C(O)C(F)(F)F | 100 | 98 | 16
N=C(NCc1ccc(O)cc1)Nc1nc(-c2ccc(OCCCn3ccnc3)cc2)cs1 | 100 | 89 | 13
CCN(CC)CCN(Cc1ccc(-c2ccc(C(F)(F)F)cc2)cc1)C(=O)Cn1c(CCc2cc(F)cc(F)c2)nc(=O)c2ccccc21.O=C(O)C(O)C(O)C(=O)O | 91 | 80 | 30
